The values below come from PubChem BioAssay (NCATS).

Inconclusive results are not listed. A number with no mark means an inactive call. Active and inactive are the calls of the source. Calls come from the whole dose curve; as a rule, active = well fitted curve in the direction sought with a large enough effect; inconclusive = small, poorly fitted or top-dose-only effect, or another doubt; inactive = no such curve, though single readings can be large; an effect the other way counts as inactive or inconclusive.
Potency is the fitted concentration of half-maximal effect.

The first experiment in a line: qHTS of pediatric cancer cell lines to identify multiple opportunities for drug repurposing: Primary screen for Rh18 cells (AID 1347102). For activity change, negative = cytotoxic: % is set by controls: 0 for no effect and ±100 for the full control effect. Note: nearly all actives have a fitted effect of over 65% in size. The conditions noted are these: Rh18 rhabdomyosarcoma viability, CellTiter-Glo luminescence, 48 h; series mostly up to 46 µM; activity change, negative = cytotoxic: at the top concentration. The procedure, abridged:
(§1)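 Cells (500-1,000/well) rested 5 h, then received compounds for 48 h; metabolically active cells were measured by CellTiter-Glo luminescence. Final concentrations spanned up to 46 µM (MIPE, 11-point) or 0.59 nM-46 µM (NPC, 8-point) in primary screens, 11-point in follow-ups.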
A general note: In qHTS, concentration-response curves come from the screen itself.
`c1ccc2c(Oc3nc(Nc4ccc(N5CCOCC5)cc4)c4ncn(C5CCCCC5)c4n3)cccc2c1`: the “activity change, negative = cytotoxic” value was -1.36%.
The same measure, in the same setting: to `CC(C)c1cc(C(C)C)c(CC(=O)NS(=O)(=O)Oc2c(C(C)C)cccc2C(C)C)c(C(C)C)c1` belongs 0.583%; to `CCc1nc(-c2cccc(C)c2)c(-c2ccnc(NC(=O)c3ccccc3)c2)s1`, -21.3%; to `N#CC(=C(N)Sc1ccc(N)cc1)c1ccccc1C(F)(F)F`, -3.2%.
The same measure, in the same setting: the figure for `COc1cc(OC)c(C=CS(=O)(=O)Cc2ccc(OC)c(NCC(=O)O)c2)c(OC)c1` is -5.85%; for `C[C@@H](Cc1cc2c(c(C(N)=O)c1)N(CCCO)CC2)NCCOc1ccccc1OCC(F)(F)F` it is -6.66%.
For `CCc1c(O)cc(O)c(C(=O)c2ccc(OCCN3CCOCC3)c(OC)c2)c1CC(=O)N(CCOC)CCOC`, the Potency was 1.32 µM (active).
As for `N#CC(=Cc1ccc(O)c(O)c1)C(=O)NCc1ccccc1`, the “activity change, negative = cytotoxic” value was -4.1%.
For the compound `CC(=O)O[C@@]12CO[C@H]1C[C@H](O)[C@@]1(C)C(=O)[C@H](O)C3=C(C)[C@@H](OC(=O)C(O)[C@@H](NC(=O)OC(C)(C)C)c4ccccc4)C[C@@](O)([C@@H](OC(=O)c4ccccc4)[C@@H]21)C3(C)C` (stereo not given in full), the “activity change, negative = cytotoxic” value is -26.6%.

The nature of a further experiment: qHTS of pediatric cancer cell lines to identify multiple opportunities for drug repurposing: Primary screen for OHS-50 cells (AID 1347103).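 For activity change, negative = cytotoxic: plate controls were DMSO neutral control for no effect and bortezomib positive control for full effect.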 Note: nearly all actives have a fitted effect of over 40% in size. The conditions noted are these: OHS-50 osteosarcoma viability, CellTiter-Glo luminescence, 48 h; series mostly up to 57.3 µM; activity change, negative = cytotoxic: at the top concentration. An outline of the steps: as §1
Take `COc1ccc([C@@H]2CNC(=O)C2)cc1OC1CCCC1`: the “activity change, negative = cytotoxic” value is -20.8%.
On to `CNC(=O)Nc1ccc(-c2nc(N3CC4CCC(C3)O4)c3cnn(C4CCC5(CC4)OCCO5)c3n2)cc1`, for which the Potency is 0.0217 µM (active).
Same read-out and setting: the figure for `CC(C)c1cc(C(C)C)c(CC(=O)NS(=O)(=O)Oc2c(C(C)C)cccc2C(C)C)c(C(C)C)c1` is 27.3 µM (active).
Take `Nc1cccc2c1C(=O)N(C1CCC(=O)NC1=O)C2=O` (stereo not given): the “activity change, negative = cytotoxic” value was -13.9%.
For `Cc1ccc(-n2[nH]c(C)c(N=Nc3cccc(-c4cccc(C(=O)O)c4)c3O)c2=O)cc1C`, the Potency was 17.4 µM (active).
As to `Cc1coc2c1C(=O)C(=O)c1c-2ccc2c(C)cccc12`, the “activity change, negative = cytotoxic” value was -2.71%.
As for `FC(F)(F)c1ccc(Nc2nc3ccc(Oc4ccnc(-c5ncc(C(F)(F)F)[nH]5)c4)cc3[nH]2)cc1`, the Potency was 24.3 µM (active).
Still for that read-out and setting: to `CS(=O)(=O)N1CCc2c(-c3cnc(N)nc3)nc(N3CCOCC3)nc21` belongs 0.0544 µM (active).
Turning to `COc1cc2c(cc1O)CCC1C2CC[C@@]2(C)C1CC[C@@H]2O` (stereo not given in full), the Potency was 7.69 µM (active).
Same read-out and setting: the figure for `COc1cc2ncnc(Nc3cccc(Br)c3)c2cc1OC` is 15.3 µM (active); for `COc1cc(OC)c(C=CS(=O)(=O)Cc2ccc(OC)c(NCC(=O)O)c2)c(OC)c1` it is 0.172 µM (active); for `C[C@H](NC(=O)C(C#N)=Cc1cccc(Br)n1)c1ccccc1` it is 19.3 µM (active).
On the same count and under the same terms, to `CN(CC(=O)N(Cc1ccc(C2CCCCC2)cc1)c1ccc(C(=O)O)c(O)c1)S(=O)(=O)c1c(F)c(F)c(F)c(F)c1F` belongs 21.7 µM (active).
Regarding `CC(=O)O[C@@]12CO[C@H]1C[C@H](O)[C@@]1(C)C(=O)[C@H](O)C3=C(C)[C@@H](OC(=O)C(O)[C@@H](NC(=O)OC(C)(C)C)c4ccccc4)C[C@@](O)([C@@H](OC(=O)c4ccccc4)[C@@H]21)C3(C)C` (stereo not given in full), the Potency was 0.001 µM (active).
On the same count and under the same terms, the figure for `Cn1cc(-c2cnn3c(N)c(Br)c([C@H]4CCCNC4)nc23)cn1` is 0.385 µM (active).
For `COC(=O)C1C2CC3c4[nH]c5cc(OC)ccc5c4CCN3CC2CC(OC(=O)c2cc(OC)c(OC)c(OC)c2)C1OC` (stereo not given), the Potency is 27.3 µM (active).
Still for that read-out and setting: to `CCCCCN=C(N)NN=Cc1c[nH]c2ccc(OC)cc12` belongs 9.68 µM (active); to `C=CC[C@@H]1C=C(C)C[C@H](C)C[C@H](OC)[C@H]2O[C@@](O)(C(=O)C(=O)N3CCCC[C@H]3C(=O)O[C@H](C(C)=C[C@@H]3CC[C@H](O)[C@H](OC)C3)[C@@H](C)[C@@H](O)CC1=O)[C@@H](C)C[C@@H]2OC`, 6.11 µM (active); to `N=c1ccn2c(n1)O[C@H]1[C@@H](O)[C@@H](CO)O[C@H]12`, 2.73 µM (active).
Regarding `N#Cc1c(C2CCNCC2)cc(-c2c(O)cccc2OCC2CC2)nc1N`, the Potency is 15.3 µM (active).
Regarding `C#C[C@]1(O)CC[C@@H]2[C@@H]3CCc4cc(O)ccc4[C@H]3CC[C@@]21C`, the Potency was 30.6 µM (active).
Consider `C[C@]12CC[C@@H]3c4ccc(O)cc4CC[C@H]3[C@H]1CC[C@H]2O`, for which the Potency is 24.3 µM (active).
The same measure, in the same setting: to `N#Cc1ccc(COC[C@H]2O[C@@H](n3c(NCc4ccc(Cl)c(Cl)c4)nc4c(N)ncnc43)[C@@H](O)[C@@H]2O)cc1` belongs 6.85 µM (active); to `CCNC(=O)Nc1ccc(-c2nc3c(c(N4CCOC[C@H]4C)n2)CCN(C2COC2)C3)cc1`, 0.485 µM (active); to `CCOC(=O)N1CCN([N+]([O-])=NOc2ccc([N+](=O)[O-])cc2[N+](=O)[O-])CC1`, 13.7 µM (active).
With `NS(=O)(=O)OC[C@@H]1C[C@@H](n2ccc3c(N[C@H]4CCc5ccccc54)ncnc32)C[C@H]1O`, the “activity change, negative = cytotoxic” value was 35.9%.
With `O=C(Nc1nnc(-c2ccco2)o1)c1cc(-c2ccccc2)nc2ccccc12`, the Potency was 30.6 µM (active).

A further experiment in a line: qHTS of pediatric cancer cell lines to identify multiple opportunities for drug repurposing: Primary screen for RD cells (AID 1347104).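 For activity change, negative = cytotoxic: plate controls were DMSO for no effect and bortezomib for full effect.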 Note: nearly all actives have a fitted effect of over 55% in size. The conditions noted are these: RD rhabdomyosarcoma viability, CellTiter-Glo luminescence, 48 h; series mostly up to 46 µM; activity change, negative = cytotoxic: at the top concentration. The procedure, abridged:
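Cells plated at 500-1,000/well in growth medium, compounds added after 5 h. MIPE tested at 11 points (from 0.78 nM), NPC at 8 points (from 0.59 nM). CellTiter-Glo luminescence after 48 h; concentration-response curves from primary screen.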
On to `COc1ccc([C@@H]2CNC(=O)C2)cc1OC1CCCC1`, for which the Potency is 3.32 µM (active).
For the compound `c1ccc2c(Oc3nc(Nc4ccc(N5CCOCC5)cc4)c4ncn(C5CCCCC5)c4n3)cccc2c1`, the “activity change, negative = cytotoxic” value was -25.2%.
Consider `CNC(=O)Nc1ccc(-c2nc(N3CC4CCC(C3)O4)c3cnn(C4CCC5(CC4)OCCO5)c3n2)cc1`, for which the Potency was 0.0526 µM (active).
In the case of `O=[N+]([O-])c1cn2c(n1)OC[C@@H](OCc1ccc(OC(F)(F)F)cc1)C2`, the “activity change, negative = cytotoxic” value was -14.5%.
The same measure, in the same setting: to `Nc1cccc2c1C(=O)N(C1CCC(=O)NC1=O)C2=O` (stereo not given) belongs -7.26%; to `CC1=C(C(=O)Nc2cc3cn[nH]c3cc2F)C(c2ccc(Cl)cc2F)N=C(c2ccnc(Cl)c2)N1` (stereo not given), -18.4%.
Take `CC(C)n1cnc2c(NCCc3ccc(O)cc3)nc(-c3csc4ccccc34)nc21`: the Potency was 11.8 µM (active).
On the same count and under the same terms, to `FC(F)(F)c1ccc(Nc2nc3ccc(Oc4ccnc(-c5ncc(C(F)(F)F)[nH]5)c4)cc3[nH]2)cc1` belongs 18.7 µM (active); to `CS(=O)(=O)N1CCc2c(-c3cnc(N)nc3)nc(N3CCOCC3)nc21`, 0.418 µM (active); to `C=CCNc1c(O)cc2c(O)c1C[C@@H](C)C[C@H](OC)[C@@H](O)[C@@H](C)C=C(C)[C@H](OC(N)=O)[C@@H](OC)C=CC=C(C)C(=O)N2`, 0.264 µM (active).
Turning to `COc1cc2ncnc(Nc3cccc(Br)c3)c2cc1OC`, the Potency was 0.935 µM (active).
On the same count and under the same terms, the figure for `C[C@H](NC(=O)C(C#N)=Cc1cccc(Br)n1)c1ccccc1` is 33.2 µM (active).
Same read-out and setting: the figure for `CN(CC(=O)N(Cc1ccc(C2CCCCC2)cc1)c1ccc(C(=O)O)c(O)c1)S(=O)(=O)c1c(F)c(F)c(F)c(F)c1F` is 37.2 µM (active).
For `C[C@@H](Cc1cc2c(c(C(N)=O)c1)N(CCCO)CC2)NCCOc1ccccc1OCC(F)(F)F`, the “activity change, negative = cytotoxic” value is -18.3%.
`CCc1c(O)cc(O)c(C(=O)c2ccc(OCCN3CCOCC3)c(OC)c2)c1CC(=O)N(CCOC)CCOC`: the Potency was 0.526 µM (active).
Still for that read-out and setting: to `Cn1cc(-c2cnn3c(N)c(Br)c([C@H]4CCCNC4)nc23)cn1` belongs 1.05 µM (active); to `CCCCCN=C(N)NN=Cc1c[nH]c2ccc(OC)cc12`, 18.7 µM (active).
Still for that read-out and setting: to `C=CC(=O)Nc1cc(NC(=O)c2ccc(C)c(NC(=O)c3ccno3)c2)cc(C(F)(F)F)c1` belongs 33.2 µM (active).
With `N#Cc1c(C2CCNCC2)cc(-c2c(O)cccc2OCC2CC2)nc1N`, the Potency is 16.6 µM (active).
On to `C#C[C@]1(O)CC[C@@H]2[C@@H]3CCc4cc(O)ccc4[C@H]3CC[C@@]21C`, for which the Potency was 18.7 µM (active).
The same measure, in the same setting: to `C[C@]12CC[C@@H]3c4ccc(O)cc4CC[C@H]3[C@H]1CC[C@H]2O` belongs 10.5 µM (active); to `CCNC(=O)Nc1ccc(-c2nc3c(c(N4CCOC[C@H]4C)n2)CCN(C2COC2)C3)cc1`, 1.05 µM (active).
Still for that read-out and setting: to `CCOC(=O)N1CCN([N+]([O-])=NOc2ccc([N+](=O)[O-])cc2[N+](=O)[O-])CC1` belongs 18.7 µM (active).
On the same count and under the same terms, the figure for `NS(=O)(=O)OC[C@@H]1C[C@@H](n2ccc3c(N[C@H]4CCc5ccccc54)ncnc32)C[C@H]1O` is 0.833 µM (active).
